Compound activity as filed in PubChem.
The list is not random: actives were taken first. Their share in the collection is about 3.8%.
697 NFkB inh: lowers PMA/ionomycin-induced NF-kB signal in 697 B cells; 697 B-cell NF-kB luciferase reporter, 16 h; inhibition, % at 4 µM; actives 0.33% (n = 330,000); in the data active = inhibition above about 35%
Bfl-1 A1 inh: inhibitors of the anti-apoptotic protein A1, read as caspase activation | MEF A1-2A-BIM cells, Caspase-Glo 3/7 luminescence, 3 h; percent of clofoctol response, vehicle zero | caspase activation, % (concentration not given with the values) | actives 0.066% (n = 330,000) | AID 2462;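 active = over half of replicate activation scores above 10%, or exactly half above 10 with the replicate mean above 10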
Beta apoptosis: blocks beta cell apoptosis | INS-1E cytokine-induced death, ATP luminescence, 48 h; percent of positive-control rescue, neutral wells zero | protection from apoptosis, % (concentration not given with the values) | actives 0.8% (n = 300,000);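 active = Every replicate reaches about 75%, or at least half do and their mean reaches it too, limit read from the data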;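 also: 0% = cytokine-treated negative control wells and 100% = positive control rescue; higher means more ATP so stronger rescue from cytokine killing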
Jurkat NFkB inh: lowers PMA/ionomycin-induced NF-kB signal in Jurkat cells; PMA/ionomycin-induced NF-kB luciferase reporter, luminescence; inhibition, % at 4 µM; actives 0.53% (n = 330,000); AID 435003; in the data active = inhibition above about 50%
Mdm2 MdmX PPI: inhibitors of human Mdm2/MdmX interaction. O15151+Q00987. SaOS-2 split-luciferase Mdm2/MdmX complementation, luminescence. inhibition, % at 8 µM. actives 3% (n = 330,000);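 active = inhibition of at least 50% at 8 µM in the primary screen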
Target sequence (O15151 whole entry, looked up): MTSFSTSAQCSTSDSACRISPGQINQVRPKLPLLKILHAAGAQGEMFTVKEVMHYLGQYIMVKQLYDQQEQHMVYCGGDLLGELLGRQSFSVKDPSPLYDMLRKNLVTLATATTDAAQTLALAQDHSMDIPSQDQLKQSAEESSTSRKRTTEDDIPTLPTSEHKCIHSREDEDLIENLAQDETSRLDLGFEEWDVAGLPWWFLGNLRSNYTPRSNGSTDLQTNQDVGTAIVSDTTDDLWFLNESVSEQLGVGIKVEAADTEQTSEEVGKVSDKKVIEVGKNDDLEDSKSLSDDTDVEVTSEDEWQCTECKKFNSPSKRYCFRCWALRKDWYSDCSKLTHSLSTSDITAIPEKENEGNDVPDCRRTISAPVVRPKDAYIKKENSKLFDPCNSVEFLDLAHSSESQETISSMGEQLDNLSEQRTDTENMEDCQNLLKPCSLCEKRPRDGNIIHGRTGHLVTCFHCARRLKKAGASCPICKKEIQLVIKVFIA
Target sequence (Q00987 whole entry, looked up): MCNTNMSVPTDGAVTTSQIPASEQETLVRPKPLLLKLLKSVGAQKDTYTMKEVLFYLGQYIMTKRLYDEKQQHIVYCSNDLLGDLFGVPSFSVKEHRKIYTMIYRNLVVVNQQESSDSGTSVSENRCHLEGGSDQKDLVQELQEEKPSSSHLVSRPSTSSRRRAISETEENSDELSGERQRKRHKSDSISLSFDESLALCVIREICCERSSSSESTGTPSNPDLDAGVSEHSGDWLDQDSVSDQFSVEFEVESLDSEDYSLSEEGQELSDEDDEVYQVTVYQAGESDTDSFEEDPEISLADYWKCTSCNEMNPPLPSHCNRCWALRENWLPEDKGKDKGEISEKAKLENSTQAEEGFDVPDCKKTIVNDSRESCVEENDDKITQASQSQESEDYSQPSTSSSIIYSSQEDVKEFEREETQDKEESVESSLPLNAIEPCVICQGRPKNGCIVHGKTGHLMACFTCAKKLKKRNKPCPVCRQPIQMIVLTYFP
NTR1 ag: NTR1 (human) agonism. P30989. NTR1-U2OS beta-arrestin-GFP spot imaging, agonist mode. AID 493036. actives 0.17% (n = 330,000). activation, % at 20 µM;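 active = activation at or above 40% of the spot to cytoplasm intensity ratio, with at least 20 cells analyzed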;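 also: 0% = DMSO without peptide and 100% = 100 nM NTR1 peptide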
Mdm2-MdmX conf: human Mdm2/MdmX binding inhibition, confirmed | luminescent assay | actives 55% (n = 10,000) | shares compounds with Mdm2 MdmX PPI | inhibition, % at 8 µM; in the data active = inhibition above about 40%
FLuc counter: full-length luciferase inhibition in Mdm2/MdmX counter-screen; inhibition, % at 8 µM; actives 77% (n = 6,200); SaOS-2 full-length luciferase counterscreen, luminescence; shares compounds with Mdm2 MdmX PPI; AID 504607;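 active = mean inhibition at 8 µM reaching about 37%, which flags the compound as non-specific, limit read from the data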;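 also: p53-null SaOS-2 cells with luciferase driven by a doxycycline-inducible promoter; compound on cells about two nights before reading with doxycycline added after day one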
An asterisk follows results filed as active.

`COc1cccc(N2CC(O)=C(c3nc4ccccc4s3)C2=N)c1` gave 697 NFkB inh -188, Bfl-1 A1 inh 0, Beta apoptosis 7, Jurkat NFkB inh -32, Mdm2 MdmX PPI 70*, NTR1 ag 0, Mdm2-MdmX conf 57* and FLuc counter 111*.
For CCCNC(=O)C1CCC(CNS(=O)(=O)c2ccc3c(c2)N(C(C)=O)CCO3)CC1 (centres undefined) the results were 697 NFkB inh 3, Bfl-1 A1 inh -1, Beta apoptosis -5, Jurkat NFkB inh 0, Mdm2 MdmX PPI 7 and NTR1 ag 0.
Screening COc1ccccc1CCNC(C)CCc1ccc(O)cc1 (centres undefined) returned 697 NFkB inh 1, Bfl-1 A1 inh inconclusive, Beta apoptosis -9, Jurkat NFkB inh -11, Mdm2 MdmX PPI 11 and NTR1 ag -1.
Screening COC(=O)c1cc2sccc2n1Cc1nc(-c2ccc(OC)cc2)oc1C returned 697 NFkB inh -14, Bfl-1 A1 inh 0, Beta apoptosis 0, Jurkat NFkB inh -19, Mdm2 MdmX PPI 68*, NTR1 ag 5 and Mdm2-MdmX conf 28.
Screening C/C(=C\c1ccc(F)cc1)C(=O)c1c(C)cc(C)[nH]c1=O returned 697 NFkB inh 12, Jurkat NFkB inh -1, Mdm2 MdmX PPI 38 and NTR1 ag 2.
`CCC(C)[C@H]1CN=C(N)N1CCCc1cc(OC)c(OC)c(OC)c1` (some centres undefined) gave 697 NFkB inh 4, Bfl-1 A1 inh 1, Beta apoptosis -2, Jurkat NFkB inh -15, Mdm2 MdmX PPI 12 and NTR1 ag -4.
`CC(=O)NC(c1ccco1)c1cc(F)c2cccnc2c1O` (centres undefined) gave 697 NFkB inh -7, Bfl-1 A1 inh 0, Beta apoptosis 82*, Jurkat NFkB inh 8, Mdm2 MdmX PPI 57*, NTR1 ag -1, Mdm2-MdmX conf 49* and FLuc counter 44*.
Cc1[nH]n(-c2ccccc2)c(=O)c1N=Nc1ccc(C(N)=O)cc1 was read as 697 NFkB inh 4, Bfl-1 A1 inh -1, Beta apoptosis 1, Jurkat NFkB inh -11, Mdm2 MdmX PPI 18 and NTR1 ag 0.
For COCCCNC(=O)c1ccc(Cn2c(=O)c3ccccc3n(Cc3ccccc3C)c2=O)cc1 the results were 697 NFkB inh -26, Bfl-1 A1 inh 0, Beta apoptosis -4, Jurkat NFkB inh 13, Mdm2 MdmX PPI 36 and NTR1 ag -1.
COc1cc(C(=O)NC(C)c2ccc(-n3ccnc3)cc2)cc(OC)c1C (centres undefined) was read as 697 NFkB inh -2, Bfl-1 A1 inh 0, Beta apoptosis 0, Jurkat NFkB inh 11, Mdm2 MdmX PPI 17 and NTR1 ag 1.
For CCCN(CCC)C(=O)CSc1nc2n[nH]c(C)c2c(=N)n1-c1ccc(OC)cc1 the results were 697 NFkB inh -26, Bfl-1 A1 inh 0, Beta apoptosis 26, Jurkat NFkB inh 12, Mdm2 MdmX PPI 50*, NTR1 ag 2 and Mdm2-MdmX conf 19.
For Nc1nc(SCc2ccc(Cl)cc2Cl)nc2nc3c(cc12)CCCC3 the results were 697 NFkB inh 10, Bfl-1 A1 inh 0, Beta apoptosis 13, Jurkat NFkB inh 16, Mdm2 MdmX PPI 57*, NTR1 ag 23 and Mdm2-MdmX conf 25.
COc1cc(/C=N/NC(N)=O)ccc1OCC(=O)Nc1cc(C)c(C)cc1Br was read as 697 NFkB inh 12, Bfl-1 A1 inh 0, Beta apoptosis 0, Jurkat NFkB inh -5, Mdm2 MdmX PPI 81*, NTR1 ag -1, Mdm2-MdmX conf 50* and FLuc counter 106*.
O=C(CCN1C(=O)/C(=C/c2ccccc2F)SC1=S)Nc1ccccn1 was read as 697 NFkB inh -5, Bfl-1 A1 inh 0, Beta apoptosis -7, Jurkat NFkB inh 14, Mdm2 MdmX PPI 12 and NTR1 ag 3.
Screening COC(=O)[C@@]12CCCCN1[C@H](c1ccc(-c3cccc(Cl)c3)cc1)[C@@H]1C(=O)N(C)C(=O)[C@@H]12 returned 697 NFkB inh -2, Bfl-1 A1 inh 1, Beta apoptosis 9, Jurkat NFkB inh 5, Mdm2 MdmX PPI 78*, NTR1 ag 10 and Mdm2-MdmX conf 31.
`CC(=O)Nc1ccc(C(=O)COC(=O)CN2C(=O)NC3(CCCCC3C)C2=O)cc1` (centres undefined) gave 697 NFkB inh 15, Bfl-1 A1 inh 0, Beta apoptosis -4, Jurkat NFkB inh -8, Mdm2 MdmX PPI 11 and NTR1 ag -1.
Screening Cc1ccc2cc(CN(CC3CCCO3)C(=S)NCc3ccco3)c(=O)[nH]c2c1C (centres undefined) returned 697 NFkB inh -7, Bfl-1 A1 inh 0, Beta apoptosis -6, Jurkat NFkB inh -9, Mdm2 MdmX PPI 83*, NTR1 ag 1, Mdm2-MdmX conf 58* and FLuc counter 37*.
COc1ccccc1OCCC(=O)Nc1cccc(S(=O)(=O)N2CCOCC2)c1 was read as 697 NFkB inh 9, Bfl-1 A1 inh 1, Beta apoptosis -2, Jurkat NFkB inh 8, Mdm2 MdmX PPI -18 and NTR1 ag 3.
O=c1c2ccccc2[nH]c(=S)n1CCCN1CCN(c2ccccc2F)CC1 was read as 697 NFkB inh -50, Bfl-1 A1 inh -1, Beta apoptosis 5, Jurkat NFkB inh -3, Mdm2 MdmX PPI 66*, NTR1 ag 7, Mdm2-MdmX conf 36 and FLuc counter 81*.
Screening COc1ccc(NC(=O)c2sc3nc(C)nc(N4CCN(c5ccccn5)CC4)c3c2C)cc1Cl returned 697 NFkB inh -17, Bfl-1 A1 inh 0, Beta apoptosis 6, Jurkat NFkB inh 4, Mdm2 MdmX PPI 51*, NTR1 ag -1 and Mdm2-MdmX conf 2.
COc1ccc(C(=O)Nc2ccc3ccccc3n2)cc1OC was read as 697 NFkB inh -73, Bfl-1 A1 inh -1, Beta apoptosis -3, Jurkat NFkB inh -97, Mdm2 MdmX PPI -40 and NTR1 ag 1.
Cc1ccc2c(C(=O)CN3CCSCC3)c(C)[nH]c2c1 was read as 697 NFkB inh -24, Bfl-1 A1 inh 0, Beta apoptosis 3, Jurkat NFkB inh 5, Mdm2 MdmX PPI 18 and NTR1 ag 0.
CCN(CC)S(=O)(=O)c1ccc(NC(=O)c2ccc(OCC3CCCO3)cc2)cc1 (centres undefined) was read as 697 NFkB inh -11, Bfl-1 A1 inh 0, Beta apoptosis 11, Jurkat NFkB inh 36, Mdm2 MdmX PPI -16 and NTR1 ag 0.
